# According to the OligoGym collection:
# Molecular target: BBS5
# Experiment: pooled miR-30 sensor sort-seq; sequence = guide strand
# Conditions: shRNA
# Further: reference of the scale not given here.
row,Sequence,sensor-assay potency score (higher = more potent)
1,TTTCCTTAACTGATTCTTGTAG,-0.239
2,TATCATATACATGTTCTTGTGG,-0.0827
3,TTAGTATATAGAGAGCTTCAGT,-0.624
4,TTGAATTTGTTCGACTGTCAGA,-0.412
5,TTCTACATCATCTTGAATTTGT,-0.245
6,TTTTATCATATACATGTTCTTG,-0.69
7,AACATATCCACCACTCTGCTGA,-0.129
8,TTTATCATATACATGTTCTTGT,0.705
9,TTAGAGTTAGCAGTCCTTGTTG,-0.252
10,AAATTTTGAATCTCTAATCTTT,-0.135
11,TAAATATAAATTCAAAACGAGT,-1.56
12,TTCGACTGTCAGAGCTTCGAGC,-0.723

# Molecular target: BCAR3
# Experiment: as above
# Conditions: shRNA
row,Sequence,sensor-assay potency score (higher = more potent)
1,TTGAGGGACAAGGCTCTTCTGT,-0.76
2,TTGACTTGTGCACCTTTGCTGC,-0.561
3,TTTTCTAACCTTGTGATCTGTG,-0.0388
4,TGAATTTCTCATATCTCTCTGT,0.413
5,TTGGTGAACAGTTCTTTTGCAC,0.174
6,TTGCACGTTTCAACATTGCTGT,-0.296
7,TTGAGGAACGGCACCTTGCAGG,-0.594
8,TTGAATTTCTCATATCTCTCTG,0.778
9,TCTGATTGACTTGTGCACCTTT,0.95
10,TCGCATTTGAAATTCAGTCTTG,-0.471
11,TAGGAAGTCACCATCTCGCTGC,0.641
12,TAACCTTGTGATCTGTGGCATT,-0.946

# Molecular target: BCL11A
# Experiment: as above
# Conditions: shRNA
row,Sequence,sensor-assay potency score (higher = more potent)
1,TAAAAGACAACATAGAATGTAT,0.0879
2,TTATTTTATACTCAACCTCTGT,-0.873
3,TAAACAATCGTCATCCTCTGGC,-0.0288
4,TATCATTTGATTGTCCACTTGA,0.591
5,TGAAATTTGAACGTCTTGCCGC,0.0443
6,TAGCATAGGAATCAACATGAGT,-0.704
7,ATAACAAGTAGAAAGAACCATC,-0.773
8,TTCACATTTGTAAACGTCCTTC,-0.693
9,TACTATATAATCTTAAACCTTT,-0.147
10,TTAATTGTCCTATCTGAGCAGG,-0.599
11,TTGACAACCAAGTAGATCTGGA,0.0039
12,TTGCACTATATTATCCTGCCAA,-0.344
